TRHR PAM: allosteric enhancers of human TRH receptor; TRHR cells, fluo-8 calcium fluorescence, EC20 TRH enhancement; enhancement, % at 2 µM; 360,000 compounds, 0.66% hits; AID 493056; in the data active = enhancement above about 30%; note: 0% is about no effect
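TRHR-expressing cells loaded with fluo-8 calcium dye were read kinetically (ex 480/em 530) during compound addition, then stimulated with an EC20 of TRH (10 nM final). Enhancement of the Gq-mediated intracellular calcium response was scored.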
D1 antag: blocks dopamine activation of the human D1 receptor; P21728; HEK293 TREx D1 cells, calcium flux, dopamine EC80; stronger effect = lower value; activity change, negative = inhibition, % at 10 µM; 360,000 compounds, 3.2% hits; in the data active = activity change below about -30%; note: % is set by controls: 0 for no effect and ±100 for the full control effect
Target sequence (P21728 whole entry, looked up): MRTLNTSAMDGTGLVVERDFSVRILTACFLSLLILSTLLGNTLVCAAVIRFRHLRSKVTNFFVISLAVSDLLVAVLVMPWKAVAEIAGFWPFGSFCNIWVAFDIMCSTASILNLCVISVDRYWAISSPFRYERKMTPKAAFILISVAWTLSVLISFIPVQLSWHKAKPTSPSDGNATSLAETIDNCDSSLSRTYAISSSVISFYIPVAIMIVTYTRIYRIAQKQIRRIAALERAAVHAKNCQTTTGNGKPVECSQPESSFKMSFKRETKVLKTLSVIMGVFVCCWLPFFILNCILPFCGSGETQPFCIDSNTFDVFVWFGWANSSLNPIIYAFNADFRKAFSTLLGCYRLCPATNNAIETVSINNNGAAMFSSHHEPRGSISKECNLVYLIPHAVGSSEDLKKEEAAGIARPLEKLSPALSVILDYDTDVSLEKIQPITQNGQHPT
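After overnight tetracycline induction at 30 C, force-coupled D1 HEK293 cells took up a no-wash calcium dye at room temperature. Compounds were added and monitored 180 s, and the response to EC80 dopamine was then recorded.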
TRHR ag: activates the human TRH receptor; TRHR cells, calcium flux fluo-8, FDSS agonist mode; AID 493084; 360,000 compounds, 0.18% hits; activation, % at 2 µM; note: 0% is about no effect
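Read-out: compound-evoked intracellular calcium rise in TRHR cells, fluo-8 dye, kinetic FDSS fluorescence at 1 s/cycle following a 10-cycle baseline. Cells cultured overnight before dye loading (30 min–1.5 h, RT).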
D1 agonist: activates the human D1 dopamine receptor. P21728. HEK293 T-REx D1 cells, calcium flux, agonist mode. activation, % at 2 µM. 360,000 compounds, 1% hits; note: 0% is about no effect
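Tetracycline-induced HEK293 TREx D1 cells, force-coupled to calcium signalling, were dye-loaded with a no-wash calcium kit. Compound was pin-added after a 10 s baseline. Fluorescence was read kinetically at 1 cycle/s for 180 s, with calcium rises flagged as agonism.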
D1 potentiator: enhances dopamine response at the human D1 receptor | 360,000 compounds, 0.036% hits | potentiation, % at 10 µM | HEK293 TREx D1 cells, calcium flux, dopamine EC20 potentiation; in the data active = potentiation above about 30%; note: 0% is about no effect
* marks the source's active call; other numbers are inactive results. In the library only some 4.6% were active in any assay of this set; here they are far more common. Cut-off read from the data, not from the text of the source, unless noted: active = activation above about 30%; inactive = the rest.

`CCCCCCOC(=O)C[N+](C)(C)CCOC1CC2CCC1(C)C2(C)C` (stereo not given) gave TRHR PAM -1.3, D1 antag 5.9, TRHR ag -0.8, D1 agonist 92.5* and D1 potentiator -0.2.
OC(CCCN1CCCCC1)(c1ccccc1)c1ccccc1 was read as TRHR PAM 4.5, D1 antag -34.3*, TRHR ag 0.5, D1 agonist 3.3 and D1 potentiator -3.2.
`CC(=O)N1CCc2cc(S(=O)(=O)NCCC(=O)Nc3cccc(C)c3C)ccc21` gave TRHR PAM -4.1, D1 antag 4.8, TRHR ag -0.5, D1 agonist 1.3 and D1 potentiator -1.6.
N/C(=N\N=C\c1ccc(Br)o1)c1nonc1N was read as TRHR PAM 1.4, D1 antag -8.3, TRHR ag -0.6, D1 agonist -0.3 and D1 potentiator 1.6.
Screening Cc1ccc(CNc2c(C)c(C)nc3nncn23)cc1 returned TRHR PAM 7.0, D1 antag -45.1*, TRHR ag 1.0, D1 agonist 6.0 and D1 potentiator 1.5.
For CCOC(=O)c1c(CN2CCOCC2)oc2ccc(OC)cc12 the results were TRHR PAM 4.3, D1 antag -45.2*, TRHR ag -0.4, D1 agonist 2.4 and D1 potentiator -4.7.
Screening COc1cc(CNCCc2ccccc2)cc(Cl)c1OCc1ccccc1 returned TRHR PAM 9.0, D1 antag 12.4, TRHR ag -2.1, D1 agonist 40.1* and D1 potentiator 17.3.
COc1ccccc1NC(=O)c1ccc(NC(=O)CSc2ncn[nH]2)cc1 was read as TRHR PAM -2.2, D1 antag -44.7*, TRHR ag -0.3, D1 agonist 3.4 and D1 potentiator -3.8.
`CC(C)(C)C(=O)COC(=O)CCc1nc2ccccc2[nH]c1=O` gave TRHR PAM -2.3, D1 antag 9.9, TRHR ag 2.1, D1 agonist 2.4 and D1 potentiator -1.5.
`N#C/C(=C\c1ccc(N2CCCCC2)o1)C(=O)Nc1cccc(Br)c1` gave TRHR PAM -8.1, D1 antag -12.5, TRHR ag 107.7*, D1 agonist 427.6* and D1 potentiator -12.5.
Cc1ccc(NC(=O)COC(=O)/C(=C/c2cccs2)c2cccs2)cc1S(=O)(=O)N(C)C was read as TRHR PAM -7.3, D1 antag -17.1, TRHR ag 0.1, D1 agonist 4.6 and D1 potentiator 1.2.
`CCOc1ccc(NC(=O)CC2C(=O)N(c3ccc(C)cc3)C(=O)N2Cc2ccc(OC)cc2)cc1` (stereo not given) gave TRHR PAM 44.8*, D1 antag -3.4, TRHR ag -0.1, D1 agonist 0.1 and D1 potentiator 0.7.
Cc1ccc(CN(CC(=O)NC2CCCC2)C(=O)c2csnn2)cc1 was read as TRHR PAM 7.7, D1 antag 9.3, TRHR ag -0.2, D1 agonist 2.3 and D1 potentiator -4.8.
For COCCNC(=S)N1CCN(c2ccc(Cl)cc2)CC1 the results were TRHR PAM -2.3, D1 antag -0.5, TRHR ag 0.2, D1 agonist 6.8 and D1 potentiator -7.5.
`CCO[C@@H]1OC(C(=O)NC2CC2)=C[C@H](c2ccccc2)[C@H]1CCCO` gave TRHR PAM 6.0, D1 antag -9.3, TRHR ag -0.2, D1 agonist -4.2 and D1 potentiator 1.6.
For O=C(Oc1ccc(Cl)cc1)c1ccc(COC(=O)c2cnccn2)cc1 the results were TRHR PAM -2.6, D1 antag -30.7*, TRHR ag 0.0, D1 agonist 6.6 and D1 potentiator 7.1.
Screening Cn1nnnc1Sc1c(Cl)cccc1[N+](=O)[O-] returned TRHR PAM 25.6, D1 antag 9.4, TRHR ag 0.2, D1 agonist 0.3 and D1 potentiator 5.5.
CCN(CC)CCNC(=O)c1ccc(NC(=O)Cc2ccccc2F)cc1 was read as TRHR PAM 2.4, D1 antag 3.3, TRHR ag 1.2, D1 agonist 0.9 and D1 potentiator 1.9.
Screening Cc1ccc(F)c(NC(=O)Nc2ccc3snnc3c2)c1 returned TRHR PAM -1.6, D1 antag -27.4, TRHR ag 2.1, D1 agonist 13.5 and D1 potentiator -2.7.
`COC(=O)C1SCC2C(=O)N(Cc3cccc(C)c3)CC(=O)N21` (stereo not given) gave TRHR PAM -1.7, D1 antag 9.5, TRHR ag 0.3, D1 agonist 1.5 and D1 potentiator 1.4.

Bioassay records (PubChem)
